In the library only some 17% were active in any assay of this set; here they are far more common.
ATXN2 expr inh: inhibitors of ATXN2 expression; actives 0.72% (n = 360,000); Potency, µM (highest dose often 57 µM), for inactives: top-dose activity change, negative = inhibition, actives largely listed as inhibitors; HEK-293 ATXN2-luciferase reporter, luminescence, 24 h; note: % is set by controls: 0 for no effect and ±100 for the full control effect; nearly all actives have a fitted effect of over 55% in size
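ATXN2-luciferase reporter cells (luciferase flanked by upstream and downstream ATXN2 gene portions) were treated 24 h at 37 °C with compounds at up to 57 uM. SteadyGlo luminescence gave expression; GF-AFC fluorescence gave viability.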
ATXN viability: reduces viability in counter-screen for ATXN expression inhibitors; S2 cells (HEK-293 line with an ATXN2-luciferase reporter) viability, CellTiter-Fluor protease fluorescence, 24 h; actives 0.49% (n = 400,000); Potency, µM (doses to about 56.7 µM), actives largely listed as cytotoxic; note: nearly all actives have a fitted effect of over 40% in size
TGFb SMAD3 inh: inhibitors of TGF-b signaling | actives 1.2% (n = 410,000) | HepG2 CAGA-GFP TGF-b/SMAD3 reporter, GFP fluorescence, 18 h; TGF-beta stimulated, 500 pg/mL final | Potency, µM (top dose mostly 46.1 µM), for inactives: top-dose activity, negative = inhibition, usual class: inhibitors | AID 588855; note: % is set by controls: 0 for no effect and ±100 for the full control effect; nearly all actives have a fitted effect of over 65% in size
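First, reporter cells (HEPG2 CAGA-GFP) rested 2 h at 37 degrees C. Next, compounds were pinned in and TGF-beta added to 500 pg/mL final. After 18 h, GFP was imaged per cell and summed per well.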
HepG2 viability: kills HepG2 cells in TGF-b inhibitor counter-screen; HepG2 CAGA-GFP viability, ATP luminescence, 18 h; Potency, µM (series often up to 46.1 µM), without a hit: top-dose activity change, negative = cytotoxicity, hits mostly cytotoxic; actives 0.76% (n = 410,000); AID 588856
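HepG2 CAGA-GFP cells (1000/well, DMEM with 1% FBS) received compound, then TGF-beta at 500 pg/mL final, and were incubated 18 hours at 37 degrees C. Viability was read by CellTiter-Glo luminescence. Media-only wells were set as complete cell-killing and DMSO as no toxicity.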
DT40 TDP1 no CPT: qHTS for Inhibitors of human tyrosyl-DNA phosphodiesterase 1 (TDP1): qHTS in cells in absence of CPT | Potency, µM (series often up to 46.2 µM), inactives show top-dose activity change, negative = growth inhibition, usual class: inhibitors | DT40 Tdp1-/- hTDP1 cells, no CPT, ATP luminescence, 48 h | AID 686978, 2013 | actives 15% (n = 420,000); note: % is set by controls: 0 for no effect and ±100 for the full control effect; nearly all actives have a fitted effect of over 55% in size
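Chicken DT40 Tdp1-/- cells complemented with human TDP1, screened without camptothecin (DMSO vehicle only), 400 cells/well. Compounds pin-transferred, cells incubated at 37 °C for at least 48 hr. Growth read as ATP-dependent luminescence (CellTiter-Glo, 30 min at RT).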
DT40 TDP1 CPT: DT40-hTDP1 cell growth loss with CPT | AID 686979 | Potency, µM (titrated, usually from 46.2 µM), inactives show top-dose activity change, negative = growth inhibition, usual class: inhibitors | chicken DT40 Tdp1-/-;hTDP1 cells + 20 nM CPT, ATP luminescence, 48 h | actives 12% (n = 420,000); note: % is set by controls: 0 for no effect and ±100 for the full control effect; nearly all actives have a fitted effect of over 55% in size
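Cell growth measured by CellTiter-Glo luminescence after a minimum 48 h, 37 C compound exposure with 20 nM CPT in Tdp1-knockout DT40 cells stably expressing hTDP1, seeded 400/well; qHTS titration format.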
Starred values were filed as active, the others as inactive; i = inactive; ? = inconclusive; . = no result given; [ ] = dose if it differs, or a comment. Calls come from the whole dose curve; as a rule, active = well fitted curve in the direction sought with a large enough effect; inconclusive = small, poorly fitted or top-dose-only effect, or another doubt; inactive = no such curve, though single readings can be large; an effect the other way counts as inactive or inconclusive. Potency is the fitted concentration of half-maximal effect.

SMILES | ATXN2 expr inh | ATXN viability | TGFb SMAD3 inh | HepG2 viability | DT40 TDP1 no CPT | DT40 TDP1 CPT
CN(CC(=O)Nc1cc(Cl)ccc1-n1cncn1)Cc1ccccc1N1CCOCC1 | . | i | -1% | 3% | ? | 23µM*
Cc1ccc(-n2ncc(C(=O)Nc3cc(Cl)ccc3Cl)c2C2CCNCC2)cc1 | -38% | i | ? | -19% | 23µM* | 23µM*
COc1cccc(-c2nc(N3CCN(C)CC3)c3ccccc3n2)c1O | ? | i | ? | -25% | 16µM* | -110%
Cc1ccc(NS(=O)(=O)c2ccc(C(=O)N3CCCCCCC3)cc2)cc1 | -11% | i | -21% | -4% | ? | 23µM*
COc1ccc(CCNC(=O)c2cc(-c3ccccc3)c(N3CCOCC3)s2)c(OC)c1OC | . | i | -12% | -10% | 23µM* | 8.2µM*
COc1ccc(CNc2ncnc3sccc23)cc1 | -34% | ? | 0% | -8% | 4.1µM* | 5.8µM*
CCOC(=O)c1c(NC(=O)CSc2nnc(C)s2)sc2c1CCCCC2 | -29% | i | -10% | -25% | ? | ?
CCc1nc2c(OCCn3cccc3)cccn2c1N(C)C(=O)c1ccco1 | 8% | i | -16% | -21% | -3% | 2%
CCC(=O)N(Cc1cc2cc(OC)ccc2[nH]c1=O)c1ccc(C)cc1 | -7% | ? | -29% | -40% | 10µM* | ?
Nc1nc2c(nnn2C2CC(O)C(CO)O2)c(=O)[nH]1 (centres undefined) | -10% | i | ? | -25% | ? | 29µM*
CC(C)N1CCN(C(=O)c2ccc(NC(=O)c3ccc(Br)o3)cc2)CC1 | 10% | i | -5% | 0% | 2% | -1%
COc1ccc(C(=O)Cn2nnc(-c3ccccc3NC(=O)C3CC3)n2)cc1 | -23% | i | -6% | -6% | 16µM* | 18µM*
CCOC(=O)c1c(NC(=O)c2cc3n(n2)C(C(F)(F)F)CC(c2cccs2)N3)sc(C)c1C (centres undefined) | -14% | ? | 2% | -15% | 6.5µM* | 5.2µM*
COc1ccc(C(=O)Nc2cccc(NC(=O)c3cccs3)c2)cc1OC | -21% | i | -13% | -26% | 13µM* | 15µM*
O=S(=O)(Cc1nnnn1-c1ccc(Br)cc1)c1ccccc1 | . | i | -7% | -37% | -9% | -12%
COCCNC(=O)C1=C(N)C(C(=O)Nc2ccc(C)c(S(=O)(=O)N3CCCCC3)c2)SC1=Nc1ccc(C)cc1C (centres undefined) | -9% | i | ? | -25% | 18µM* | 18µM*
COc1ccc(-c2ccc3c(c2)C2CC3CCN2S(=O)(=O)c2ccccc2C)cc1 (centres undefined) | -25% | i | -20% | -5% | 16µM* | ?
COC(=O)c1cccc(C(=O)NCc2nc(-c3cccc(NC(=O)c4ccoc4C)c3)oc2C)c1 | . | . | . | . | 21µM* | -6%[9.04 µM]
O=[N+]([O-])c1ccc(-c2cnc(SCc3ccccc3Cl)[nH]2)cc1 | 30% | i | -10% | -32% | -11% | 3%
COc1ccc(C2=C/C(=C\c3ccccc3OC(C)=O)C(=O)O2)cc1 | . | i | 6% | -3% | 15µM* | 21µM*
O=C(O)c1cc([N+](=O)[O-])ccc1N1CCC(Cc2ccccc2)CC1 | 4% | i | 0% | -16% | 2% | ?
O=C(NC1CCCCC1)c1cccc(NC(=O)c2ccccc2Cl)c1 | . | i | -1% | -2% | ? | ?
CCCCNC(=O)C[C@@H]1C[C@@]2(C(=O)OCC)CCC=C2N(CCC2=CCCCC2)C1=O | -3% | i | . | . | ? | 18µM*
Cc1cc(C)cc(NC(=S)N2CC(C)OC(C)C2)c1 (centres undefined) | 3% | i | -2% | 2% | 30% | 1%
O=C1S/C(=C/c2ccccc2F)C(=O)N1CCN=C1NS(=O)(=O)c2ccccc21 | 1% | i | -2% | -10% | ? | 16µM*
SMILES | ATXN2 expr inh | ATXN viability | TGFb SMAD3 inh | HepG2 viability | DT40 TDP1 no CPT | DT40 TDP1 CPT
CCOc1ccc(-c2nonc2NC(=O)c2oc3c(C)c(C)ccc3c2C)cc1OCC | -2% | i | ? | -22% | 16µM* | 15µM*
COc1ccc(OC)c(CN2C(=O)CSCC2(C)C(=O)Nc2c(C)cccc2C)c1 (centres undefined) | . | . | . | . | -7% | -7%
Cc1sc2nc(C3CC3)nc(N3CCN(C(=O)c4ccc(Cl)cc4)CC3)c2c1C | -31% | i | ? | -15% | 18µM* | ?
CN(CC(=O)Nc1ccc(Cl)c(C(F)(F)F)c1)Cc1cc(=O)n2ccsc2n1 | -1% | i | 5% | -8% | ? | -18%
Cc1ccc(OCn2c(=O)sc3ccccc32)cc1 | 0% | i | 14% | -1% | ? | ?
O=C(Nc1ccc(F)cc1C(F)(F)F)C1CCN(c2ncccn2)CC1 | 9% | i | ? | 3% | -3% | -14%
CCOC(=O)c1[nH]c(C)c(C(=O)Nc2ccc(C)c(F)c2)c1C | -8% | i | -13% | -36% | 18µM* | 10µM*
CCS(=O)(=O)NC(C)C(c1cccs1)N1CCN(c2ccc(OC)cc2)CC1 (centres undefined) | -4% | i | -5% | -18% | 23µM* | 21µM*
CC(C)N1CCN(C(=O)c2ccc([N+](=O)[O-])cc2)CC1 | . | i | -19% | 11µM* | 1% | 5%
Cc1ccc(-c2cc(C(F)F)n3ncc(C(=O)N4CCCc5ccccc54)c3n2)cc1 | -9% | ? | -4% | -27% | -22% | ?
Cc1nc2ccccn2c1C(=O)CSc1ccccc1Cl | -13% | i | -1% | -20% | 16µM* | 16µM*
Cc1ccn2c(C(=O)CSc3ccc(Cl)cc3)c(C)nc2c1 | -4% | i | 3% | 0% | 21µM* | 23µM*
COc1ccc(OCCn2nnc3sc4c(c3c2=O)CCCC4)cc1 | 11% | i | -7% | -1% | -12% | -24%
CC(C)(C)c1ccc(S(=O)(=O)Nc2cccnc2)cc1 | -24% | i | 2% | -25% | ? | ?
CCc1ccc(NC(=O)c2sc3nc(C)c(C(=O)Nc4ccc(C)cc4C)c(-c4ccco4)c3c2N)cc1 | -11% | i | -1% | -8% | -15% | 0%
CSCCC(NS(=O)(=O)c1ccc(C)cc1)C(=O)N1CCCCCCC1 (centres undefined) | 6% | i | 14% | 0% | 16µM* | ?
O=C(COc1ccccc1)NC(=S)N1CCc2ccccc21 | 50% | i | 5% | -1% | 16µM* | ?

High-throughput results: PubChem BioAssay, National Center for Advancing Translational Sciences (NCATS)
